Data reported in PubChem BioAssay AID1529 (NMMLSC, 2009).
The whole screen tested about 290,000 compounds, of which about 4,200 (1.4%) were called active.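 Rule for the calls: active = binding response more than 3 SD above or below the average of its plate-row segment, actives on both sides; inconclusive = wells at one plate position flagged as instrument error; inactive = the rest.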 What follows is part of a selection rich in actives, with near analogues and random picks from the rest.

Biological target: Mitogen-activated protein kinase kinase kinase 3 (Homo sapiens) (UniProt Q99759)
Sequence (Q99759 whole entry, looked up): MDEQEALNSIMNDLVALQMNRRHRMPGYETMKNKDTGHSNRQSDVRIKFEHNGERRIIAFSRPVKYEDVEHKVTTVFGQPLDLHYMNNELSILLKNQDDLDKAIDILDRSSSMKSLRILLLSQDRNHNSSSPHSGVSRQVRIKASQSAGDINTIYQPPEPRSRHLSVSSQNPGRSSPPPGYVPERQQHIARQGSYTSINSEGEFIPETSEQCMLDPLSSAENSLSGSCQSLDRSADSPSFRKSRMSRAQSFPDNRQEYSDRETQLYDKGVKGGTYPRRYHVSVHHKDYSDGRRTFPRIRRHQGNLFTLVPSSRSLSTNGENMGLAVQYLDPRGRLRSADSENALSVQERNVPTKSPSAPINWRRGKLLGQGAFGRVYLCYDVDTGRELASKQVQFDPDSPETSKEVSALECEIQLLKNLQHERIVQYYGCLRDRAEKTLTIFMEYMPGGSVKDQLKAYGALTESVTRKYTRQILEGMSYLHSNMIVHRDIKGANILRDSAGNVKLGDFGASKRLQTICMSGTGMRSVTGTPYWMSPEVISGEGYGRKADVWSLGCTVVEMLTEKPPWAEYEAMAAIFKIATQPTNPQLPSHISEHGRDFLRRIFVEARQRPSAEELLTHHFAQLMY
Test: modulators of MEKK3-MEK5 PB1 binding, primary screen, biochemical, wildtype MEKK3, multiplex bead flow cytometry, Alexa488-MEK5 (AID 1529);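 note: Alexa488 bead fluorescence after subtracting the streptavidin-only scavenger bead signal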
Settings: bead-based flow cytometry, Alexa488-MEK5 binding to MEKK3; at 10 µM; actives lie on both sides; 0 = blocked by unlabeled MEK5, 100 = vehicle

SMILES	binding response (% of control)
COc1ccc(CNC(=O)C2CCN(S(C)(=O)=O)CC2)cc1	39% [inhibitor] (active)
COc1ccc2nc(C)cc(Nc3cccc(C(=O)O)c3)c2c1	106% (inactive)
C=CCn1c(-c2sc(-c3ccccc3)nc2C)n[nH]c1=S	99% (inactive)
CC(=O)Nc1ccc(-c2csc(NC(=O)Nc3ccccc3)n2)cc1	101% (inactive)
O=C(CSc1ccc(-c2ccc(F)cc2)nn1)Nc1ccc2c(c1)OCCO2	133% (active)
CCN(CC)CCOCCOc1ccc(Cl)c2ccccc12	3% [inhibitor] (active)
CC1CCC2(CC1)NC(=O)N(CC(=O)c1ccc3c(c1)OCO3)C2=O (configuration not stated)	99% (inactive)
COC(=O)Cn1cnc2scc(-c3ccc(C)c(C)c3)c2c1=O	105% (inactive)
COc1cc2c(cc1OC)CN(C(=O)c1ccc(S(=O)(=O)N3CCCCCC3)cc1)CC2	132% (active)
CCC(Cc1ccccc1)NC(=O)C1CCCCC1 (configuration not stated)	101% (inactive)
Cc1ccccc1C(=O)NNC(=O)CN1C(=O)c2ccccc2C1=O	135% (active)
c1ccc(-c2cnc(CN3CCN(c4ccccc4)CC3)o2)cc1	101% (inactive)
Cc1ccc(SCC(=O)Nc2ccc3c(c2)OCCO3)cc1	127% (inactive)
Cc1no[n+]([O-])c1COc1ccccc1/C=C1\NC(=S)NC1=O	126% (active)
COc1ccc(C(=O)O/N=C(\N)c2ccccn2)cc1[N+](=O)[O-]	107% (inactive)
O=S(=O)(c1ccccc1)N1CN(Cc2ccc(F)cc2)c2nc3ccccc3nc21	85% (inactive)
CCOC(=O)N1CCN(CC(=O)n2c(C)c(C)c3ccccc32)CC1	124% (active)
CC1CCN(c2ccc([N+](=O)[O-])cc2C(N)=O)CC1	100% (inactive)
O=C(Oc1ccc(Br)cc1)c1cccnc1	101% (inactive)
COc1cc2c(cc1OC)CN(C(=O)c1cc(S(=O)(=O)N3CCCCC3)ccc1Cl)CC2	101% (inactive)
C/C(=N\NC(=O)CNc1cccc2ccccc12)c1ccc(Br)s1	103% (inactive)

SMILES	binding response (% of control)
COCCc1nn2c(=O)cc(COC(=O)c3cc(OC)c(OC)c(OC)c3)nc2s1	95% (inactive)
Cc1ccc(N(CCC(=O)O)S(=O)(=O)c2cccc(C(F)(F)F)c2)cc1	3% [inhibitor] (active)
CCOC(=O)c1sc2nc(C)nc(SCC(N)=O)c2c1C	132% (active)
COc1ccc(N2CCN(C(=O)c3cccs3)CC2)cc1	97% (inactive)
COc1ccc(/C=C/C(=O)OCC(=O)Nc2cccc(Oc3ccccc3)c2)c(OC)c1	106% (inactive)
O=C(NCc1ccccn1)C1CCN(S(=O)(=O)c2ccc(Br)cc2)CC1	103% (inactive)
CS(=O)(=O)Nc1ccc(C2=NN(S(C)(=O)=O)C(c3cccs3)C2)cc1 (configuration not stated)	10% [inhibitor] (active)
Cc1cc(=O)cc(C)n1-c1ccc(Cl)c(Cl)c1	96% (inactive)
CCN1/C(=C\c2ccc3ccccc3[n+]2CC)Sc2cc(C)ccc21	70% [inhibitor] (active)
O=C(CSc1nc(-c2ccccc2)cs1)Nc1cccc([N+](=O)[O-])c1	103% (inactive)
O=C(NCc1ccccc1)c1onc(CSc2ccncc2)c1C(=O)NCc1ccccc1	106% (inactive)
N#C/C(=C/c1ccc(N2CCOCC2)o1)C(=O)N1CCOCC1	94% (inactive)
CC1=NN(C(=O)CCc2ccccc2O)C(O)(C(F)(F)F)C1 (configuration not stated)	90% (inactive)
C#CCOc1ccccc1/C=C1/C(=O)ON=C1C	110% (inactive)
Cc1nnc(SCc2cccc(Cl)c2)n(N)c1=O	98% (inactive)
COC(=O)c1c(NC(=O)COC(=O)[C@@H](NS(=O)(=O)c2ccccc2)C(C)C)sc2c1CCC2	2% [inhibitor] (active)
COc1cccc2sc(N(CCCN(C)C)C(=O)CCS(=O)(=O)c3ccccc3)nc12	97% (inactive)
CCOC(=O)C1CN(S(=O)(=O)c2ccc(OC)cc2)c2cc(Cl)ccc2O1 (configuration not stated)	105% (inactive)
CCOC(=O)c1ccc(CS(=O)c2ccc(Cl)cc2)o1 (configuration not stated)	100% (inactive)
O=C(NCc1ccccc1Cl)c1csc2c1CCCCC2	96% (inactive)
Cc1cccc(NC(=O)CN2C(=O)c3ccccc3C2=O)c1C	110% (inactive)

SMILES	binding response (% of control)
c1ccc(CCc2nc(-c3ccncc3)no2)cc1	105% (inactive)
CCn1cc(/C=C(\NC(=O)c2ccc(C)cc2)C(=O)NCCN2CCOCC2)c2ccccc21	102% (inactive)
COc1ccccc1N=Cc1c(O)c2ccccc2oc1=O	121% (inactive)
COc1ccc(CNC(=O)[C@@H]2CC=C[C@@H]3CCN(C4CC4)C(=O)[C@@H]32)cc1	101% (inactive)
Cc1cc(=O)[nH]c(SCc2cc(Cl)ccc2OC(F)F)n1	103% (inactive)
O=C(NCCCN1CCCCC1)C1CCCN(c2ncnc3c2nc2n3CCCCC2)C1 (configuration not stated)	94% (inactive)
COc1ccc(C(=O)NC(=S)N2CCCCC2c2cccnc2)cc1OC (configuration not stated)	98% (inactive)
CC1(C)Cc2cccc(OCC(=O)N3CCN(c4ccc([N+](=O)[O-])cc4)CC3)c2O1	59% [inhibitor] (active)
Cc1c(C(C)(C)O)[nH]c2ccc(C#N)cc12	103% (inactive)
COc1ccc(CC(=O)Nc2ccc(C(=O)NC(C)(C)C)cc2)cc1	97% (inactive)
Cc1c(S(=O)(=O)NCc2ccccc2)c(=O)n(C)c(=O)n1C	131% (active)
CC(=O)Nc1ccc(Oc2ccc3c(c2)C(=O)NC3=O)cc1	105% (inactive)
Cc1cccc(N2CCN(S(=O)(=O)c3ccc(-c4cc(C)no4)s3)CC2C)c1 (configuration not stated)	97% (inactive)
CCCn1c(=N)n(CC(=O)c2ccc(Cl)c(Cl)c2)c2ccccc21	109% (inactive)
O=C(Nc1ccc(O)cc1)c1ccc(NC(=O)c2ccco2)cc1	101% (inactive)
CCCCc1ccc(NC(=S)NCCCN2CCOCC2)cc1	93% (inactive)
Cc1occc(=O)c1OCc1c(Cl)cccc1Cl	102% (inactive)
O=C(Cn1cc(/C=N/NC(=O)c2cccc(C(F)(F)F)c2)c2ccccc21)Nc1ccc(F)cc1	103% (inactive)
COC(C[C@H](O)CC(=O)[C@@H](C)OCc1ccccc1)OC	101% (inactive)
CCCOc1ccc(C(=O)NCCc2ccccc2)cc1	97% (inactive)
